Assay outcomes: PubChem BioAssay, Sanford-Burnham Center for Chemical Genomics
CRFBP-R2 block – CRF-BP/CRF-R2 complex antagonism; inhibition, % at 11.8 µM; 0.59% of 350,000 active; AID 588475; HEK293 CRF-R2/CRF-BP, CRF-induced calcium fluorescence;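 active means inhibition of the ligand-induced calcium signal above about 50% at the single tested concentration, limit read from the data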
H9c2 protect – myocardial damage modulation in H9c2 cells | AID 588492 | 0.63% of 360,000 active | protection from H2O2 cell death, % at 20 µM | H9c2 cardiomyocytes, H2O2 injury protection, ATPLite, 2 h;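 active means compounds giving at least 50% protection of heart cells from peroxide-induced death in the single-dose screen, raw or plate-pattern-corrected value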;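 further: 0% = DMSO wells with peroxide and 100% = DMSO wells without peroxide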
CRFBP-R2 agonist – agonists of human CRF-binding protein/CRF-R2 receptor complex | HEK293 CRF-R2/CRF-BP, calcium dye fluorescence (FLIPR); percent of saturating CRF peptide response | activation, % at 13.2 µM | 0.46% of 350,000 active | AID 588473;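 active means activation of at least 50%, plus an integration ratio under a set limit after plate pattern correction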;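 further: plate controls were neutral control wells without compound for no effect and CRF at EC100 for full effect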
iPSC survival up – enhancers of human iPSC single-cell survival | hiPSC single-cell survival, ATPlite luminescence; 100% = ROCK inhibitor wells, 0% = DMSO | 0.044% of 360,000 active | AID 602274 | survival enhancement, % at 20 µM; in the data active means survival enhancement above about 18%;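 further: cells exposed to compounds for 16 hours before the ATP read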
SKN-1 inh – C. elegans SKN-1 inhibition; C. elegans VP596 Pgst-4::GFP/RFP ratio, acrylamide-induced, 24 h; 0.49% of 360,000 active; inhibition, % at 21.8 µM;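 active means interference check ratio from 0.5 to 1.5 plus GFP to RFP signal ratio inhibition reaching or exceeding a fixed threshold, cut at about 30% in these data, passing the limit was not always enough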
H9c2 TAG inh – reduces triacylglycerol accumulation in H9c2 cells. Nile Red lipid (TAG) fluorescence; cells loaded with 200 µM oleic acid. inhibition, % at 12.5 µM. 0.66% of 230,000 active;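 active means pattern-corrected inhibition of lipid staining of at least 50% with the nuclear-stain viability signal not falling by more than 50%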;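 further: 0% = DMSO wells and 100% = triacsin C control wells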
* = called active by the depositor; nt = no result shown. Most compounds without a hit are left out; they make up all but 2.5% or so of the library.

SMILES	CRFBP-R2 block	H9c2 protect	CRFBP-R2 agonist	iPSC survival up	SKN-1 inh	H9c2 TAG inh
CC(=O)c1ccc(N2CCN(C(=O)CCCc3nc4ccccc4s3)CC2)cc1	19	-12	-1	0	-1	-3
Cc1cccc(C(=O)N[C@@H](C)C(=O)N2CCN(c3ncccn3)CC2)c1	-4	5	0	-1	8	-2
CC1(NC(=O)CCc2nc3sc4c(c3c(=O)[nH]2)CCCC4)CCS(=O)(=O)C1 (stereo unspecified)	nt	4	nt	0	14	11
Cc1nc2ccccc2c(=O)n1/N=C/c1ccccc1Cl	-3	-4	0	0	38*	nt
CCOCCc1nnc(NC(=O)C(CC)c2ccccc2)s1 (stereo unspecified)	-76	8	9	0	-16	nt
O=C1CC(c2cccc(F)c2)SC(N(c2ccccc2)c2ccccc2)=N1 (stereo unspecified)	85*	2	-1	0	-3	nt
O=C(N1CCN=C1SCc1cccnc1)C12CC3CC(CC(C3)C1)C2	-4	-9	-2	1	15	4
Cc1cc2[nH]c(=O)cc(-c3ccccc3)n2n1	-7	-11	1	0	17	nt
O=C(Nc1ccc2oc(-c3ccccc3F)nc2c1)c1ccc([N+](=O)[O-])o1	1	58*	4	1	-5	nt
Cc1cnc(C(=O)Nc2ccccc2-c2ccc(C)o2)cn1	2	10	-1	0	36*	2
CC(OC(=O)CCc1nc2ccccc2c(=O)[nH]1)C(=O)Nc1cccc(C(F)(F)F)c1 (stereo unspecified)	6	34	4	2	7	-2
O=C(NCC1CCCO1)C1CCCN1C(=O)NC1CCCCC1 (stereo unspecified)	53*	1	-4	-1	18	-8
Cc1cccc(C)c1-n1nnnc1C(c1ccnc2ccccc12)N1CCCN(C(=O)OC(C)(C)C)CC1 (stereo unspecified)	nt	nt	nt	-1	1	nt
Cc1ccc(NC(=O)CSCC(=O)Nc2cccc3ncccc23)cc1	-3	-2	1	0	10	7
COc1cccc(-c2cc(C(=O)Nc3nc4ccccc4s3)c3ccccc3n2)c1	-52	-10	4	0	46*	nt
Cc1cccc(N2CCN(S(=O)(=O)c3ccc4c(c3)NC(=O)CS4)CC2)c1C	-6	-16	4	0	-2	nt
COC(=O)c1ccccc1NCc1cc(=O)oc2cc(O)c(O)cc12	-4	67*	1	-1	1	nt
Cc1ccc(N=C2NC(=O)/C(=C/c3cccn3C)S2)cc1	10	-8	1	-1	24	23
CCOc1ccccc1NC(=O)CN(c1ccc(OC)cc1)S(=O)(=O)c1c(C)[nH]c(=O)[nH]c1=O	8	5	0	0	6	nt
COc1ccc(CN2CCN(Cc3ccco3)CC2)cc1	2	2	-1	0	40*	nt
COc1ccc(/C=C/C(=O)NC(=S)NNC(=O)c2c(-c3ccccc3)noc2C)cc1	3	19	2	-2	-2	nt
Cc1ccc2c(c1)N(C(=O)CCC(=O)N1CCN(c3ccccn3)CC1)CCO2	-31	14	55*	0	16	-17
O=C(O)c1ccc(/C=N/Nc2cccc(C(F)(F)F)c2)cc1	76*	-5	0	0	8	-15
CC1CN=C(NS(=O)(=O)c2ccccc2)N1 (stereo unspecified)	8	4	1	0	-11	-8
COc1ccc(C(C)=O)cc1CSc1nnc2c(Cl)cc(Cl)cn12	55*	8	-4	-2	6	nt
SMILES	CRFBP-R2 block	H9c2 protect	CRFBP-R2 agonist	iPSC survival up	SKN-1 inh	H9c2 TAG inh
O=C1Nc2ccccc2N(O)N1c1cc(-c2cccc(Cl)c2)no1	50*	-1	49	-1	1	4
CCN(CC)S(=O)(=O)c1ccc2c(c1)nc(SC(C)C(N)=O)n2-c1ccc(OC)cc1 (stereo unspecified)	-3	3	2	-3	29*	13
CCN(CCCNC(=O)Cn1ncc2c([nH]c3ccc(C)cc32)c1=O)Cc1ccccc1	-1	9	-1	-1	2	nt
COc1cc(/C=N/NC(=O)c2nc(C)cc(C)n2)ccc1O	-157	2	165*	3	4	nt
COc1ccc(CCC2(C)OCC(CCCCO)O2)cc1 (stereo unspecified)	15	-2	1	-2	-2	5
CC(C)CN(C(=O)c1cccc(S(=O)(=O)N2CCN(C)CC2)c1)C1CCS(=O)(=O)C1 (stereo unspecified)	28	4	-1	0	13	-11
O=C(NCCN1CCOCC1)c1cnn2c(-c3ccccc3)cc(-c3ccccc3)nc12	-13	79*	1	0	-6	nt
COC(=O)c1cc(C)nc(Nc2nc(C(N)Cc3ccc(Cl)cc3)cs2)n1 (stereo unspecified)	nt	13	nt	-2	1	13
Cn1cccc1/C=C1\SC(=S)N(NC(=O)c2ccccc2)C1=O	-3	11	3	2	38*	nt
CC(C)CC[n+]1ccccc1/C=C/c1ccc(N(C)C)cc1	-73	-18	51*	0	65	nt
CS(=O)(=O)N1CCCC(C(=O)Nc2ccc(F)cc2F)C1 (stereo unspecified)	-2	-2	1	4	2	-3
O=C(CCCCC(=O)OCC1CCCO1)OCC1CCCO1 (stereo unspecified)	-9	5	1	1	4	21
Cc1cccc(N2CCN(C(=O)CCc3nc4ccccc4c(=O)[nH]3)CC2)c1C	74*	50*	-5	-2	1	-6
O=C1NC(=S)S/C1=C/c1ccc(Oc2cnccn2)cc1	30	-10	6	0	-3	-9
Cc1ccc(C)c(S(=O)(=O)/N=C2\C=C(NS(=O)(=O)c3ccccc3)C(=O)c3ccccc32)c1	45	-16	-1	0	39*	nt
Cc1cc(NC(=O)COc2nnc(-c3ccccc3)c3ccccc23)no1	4	48*	-1	4	8	7
Cc1cc2cc(CN3C(=O)c4ccccc4C3=O)ccc2n1C	-8	-13	2	0	46*	-6
CCOC(=O)[C@]12CCCC=C1N(Cc1ccc(Cl)cc1Cl)C(=O)[C@H](CC(=O)N1CCN(C(=O)c3ccco3)CC1)C2	nt	nt	nt	0	17	nt
O=C(Cc1ccc(-c2ccccc2)cc1)Nc1ncccc1O	13	-3	1	0	-4	nt
COc1ccc(C)cc1N(C)C(=O)Cc1c(C(=O)O)n(C)c2ccccc12	-9	-3	-1	-1	-12	nt
